NadD block: inhibitors of S. aureus NadD, primary screen, biochemical, colorimetric, uHTS. purified NadD enzyme, colorimetric absorbance read-out. hit rate 0.78% among 360,000. inhibition, % at 20 µM; in the data active means inhibition above about 26%
pCIP destab: p/CIP-EGFP fusion destabilizers, primary screen, fluorescence, F442A cells; 16 h; decrease of EGFP signal, % at 10 µM; hit rate 0.01% among 290,000;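 active means EGFP signal decrease of at least 30% at 10 µM or well 3 SD below plate mean, unless failing retest; inactive means the rest, including hits failing retest or dose response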
PHOSPHO1 block: PubChem AID 1565. Phosphoethanolamine/phosphocholine phosphatase (Homo sapiens), Q8TCT1. recombinant PHOSPHO1, absorbance phosphatase assay. inhibition, % at 13.3 µM. hit rate 1.1% among 290,000; in the data active means inhibition above about 60%
Target sequence (Q8TCT1 whole entry, looked up): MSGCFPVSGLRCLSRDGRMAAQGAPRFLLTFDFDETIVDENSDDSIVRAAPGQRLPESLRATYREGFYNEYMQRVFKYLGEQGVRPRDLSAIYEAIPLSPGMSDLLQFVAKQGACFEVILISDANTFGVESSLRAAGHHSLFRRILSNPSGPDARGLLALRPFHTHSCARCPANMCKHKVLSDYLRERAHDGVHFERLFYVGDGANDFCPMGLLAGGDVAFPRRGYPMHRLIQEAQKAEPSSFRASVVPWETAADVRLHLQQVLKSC
SUMO HTRF inh: inhibitors of in vitro SUMOylation cascade, primary screen, biochemical, HTRF, uHTS; SUMO-conjugating enzyme UBC9 (Homo sapiens), P63279; HTRF SUMOylation assay, SAE1/SAE2 + UBC9; hit rate 0.36% among 290,000; inhibition, % at 35 µM; in the data active means inhibition above about 50%, passing the limit was not always enough
Target sequence (P63279 whole entry, looked up): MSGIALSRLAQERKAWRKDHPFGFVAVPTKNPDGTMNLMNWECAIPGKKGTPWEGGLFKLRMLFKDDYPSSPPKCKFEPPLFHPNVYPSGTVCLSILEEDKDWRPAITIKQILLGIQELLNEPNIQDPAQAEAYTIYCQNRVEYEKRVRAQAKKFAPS
Active calls of the source: *; . = no result shown. Shown are actives, neighbours in structure and some others; about 1.8% of the full set was active somewhere.

SMILES	NadD block	pCIP destab	PHOSPHO1 block	SUMO HTRF inh
CC(=O)Nc1ccc(-c2nc3ccc(NC(C)=O)cc3o2)cc1	-1.3	-11.6	13.7	50.6*
CC1=CC(=O)c2c(O)ccc(O)c2C1=O	.	-6.9	27.7	90.5*
CC(C)(C)c1ccc(C(=O)N2CCC2(C)C(=O)NCc2cccc3ccccc23)cc1 (centres undefined)	-10.5	.	.	.
CC1CN(S(=O)(=O)c2cccc(C(=O)OCC(=O)Nc3ccc4c(c3)OCO4)c2)CC(C)O1 (centres undefined)	7.7	-12.5	62.0*	13.3
COc1ccccc1/C=C/C1=NC(=C\C=C/c2ccccc2)/C(=O)O1	19.4	-5.7	0.3	-2.5
S=C1SCN(Cc2ccccn2)CN1Cc1ccco1	4.6	-5.5	94.5*	0.8
CCc1cc2c(SCC(=O)N(CC)c3c(N)n(Cc4ccccc4)c(=O)[nH]c3=O)ncnc2s1	1.3	-1.4	68.1*	5.9
CC(=O)N(\C=C/C=C/C=C1\Sc2ccccc2C1=O)c1ccccc1	18.9	-8.6	-22.9	69.3*
O=C(O)c1ccccc1C(=O)Nc1n[nH]c(=S)s1	-2.0	-18.9	98.8*	11.8
Cc1cccc(NC(=O)c2nc[nH]c2C(=O)NCCCNC(=O)c2[nH]cnc2C(=O)Nc2cccc(C)c2)c1	16.1	.	.	.
COc1ccccc1Nc1nc(-c2sc(NC(=O)c3ccco3)nc2C)cs1	10.1	-0.2	86.5*	24.7
COCCn1c(SCC(=O)c2ccc3c(c2)OCCO3)nnc1C(C)C	-5.2	-24.6	-3.9	3.3
COc1cc2c(C(=O)N3CCN(c4ccccc4C)CC3)c(C)oc2cc1Br	0.9	-6.9	1.7	7.2
CCc1nc2ccc(C(=O)NCCCN3CCCC3=O)cn2c1N(C)CCC(C)C	3.6	.	.	.
Cc1ccc(NC(=O)CC2S/C(=N/N=C/c3ccco3)NC2=O)cc1Cl (centres undefined)	10.3	-4.7	-3.0	33.7
CCOC(=O)C1CCCC12Nc1cccc3cccc(c13)N2 (centres undefined)	10.2	.	.	.
Cc1ccc(-c2nc3ccc(Br)cn3c2Cc2ccsc2)cc1	7.3	.	.	.
CCSc1nc2c(c(=O)[nH]c(=O)n2C)n1CC(O)COc1ccccc1C (centres undefined)	-3.8	-21.3	3.9	5.7
CN(C)c1cccc(NC2=CC(=[N+]3CCOCC3)CC(C)(C)C2)c1	14.2	-13.7	91.3*	10.6
C=C(C)CN1C(=O)C(C)SC1=NN=C1SCC(=O)N1C (centres undefined)	-4.3	.	.	.
Cc1[nH]ccc2cc3nc4ccccc4c3cc12	-7.3	.	.	.
O=c1ccc2c(ccc3ncccc32)o1	-3.2	.	.	.
COC/C=C/C1=CC2=CC(=O)C(C)(OC(=O)c3cnc4ccccc4n3)C(=O)C2=CN1c1ccc(CO)cc1 (centres undefined)	.	13.0	4.0	58.5*
C=CCCC(=O)Nc1nc(C)c(-c2csc(Nc3cc(Cl)ccc3OC)n2)s1	21.1	2.4	98.7*	21.6
COc1ccccc1OCCn1cc(/C=N/NC(=O)c2ccncc2)c2ccccc21	1.4	-11.2	60.5*	9.9
SMILES	NadD block	pCIP destab	PHOSPHO1 block	SUMO HTRF inh
CCn1c(SCC(=O)Nc2nc(-c3ccc(C)cc3)cs2)nnc1-c1ccccc1	13.9	8.5	22.3	0.7
CCCCC1(C)OC(=O)C(=Cc2ccc(-c3ccc(Cl)c(C(=O)O)c3)o2)C(=O)O1 (centres undefined)	0.1	-3.4	85.9*	26.2
CC1ON=C(c2cccc3ccccc23)N(C)C1=O (centres undefined)	2.5	.	.	.
O=S1(=O)CC(N2CC=CC2)CN1Cc1ccccc1 (centres undefined)	-7.1	.	.	.
CNC(=O)c1[nH]cnc1C(=O)Nc1ccc(Cl)cc1	-2.8	-6.7	21.4	17.6
Cc1ccc(S(=O)(=O)c2cc3c(=O)n4cccc(C)c4nc3n(Cc3ccco3)c2=N)cc1C	.	-7.5	19.2	25.1
C=CCCC(=O)Nc1nc(C)c(-c2csc(Nc3ccc(Cl)cc3Cl)n2)s1	14.5	-1.3	42.7	13.8
O=C(Nc1nc(-c2ccco2)c(-c2ccco2)s1)C1CCC1	8.6	-53.5	12.3	60.6*
Cc1ccc(S(=O)(=O)N[C@H](C(=O)NC2CCC(C)CC2)C(C)C)cc1 (some centres undefined)	3.9	.	.	.
Cc1cc(NC(=O)c2ccc3sc([C@@H]4O[C@H](CO)[C@H](O)[C@H](O)[C@H]4O)nc3c2)n(C)n1	2.3	.	.	.
CCCCNC(=O)C1c2ccccc2OCC(=O)N1C1CC1 (centres undefined)	4.2	.	.	.
O=C1SC(SCc2ccccc2)=N/C1=C\c1ccco1	14.7	-6.7	2.2	22.6
CC(C)CC(=O)[C@@H](O)Cc1ccc(O)cc1	-1.8	.	.	.
COc1ccc(N2CCN(S(=O)(=O)CCNC(=O)c3ccco3)CC2)cc1	-5.3	.	.	.
Cc1ccc(NC(=O)C2CCN(S(=O)(=O)c3cccs3)CC2)c(O)c1	-1.9	10.5	62.4*	5.8
N#C/C(=C\c1ccc(OCc2ccccc2)cc1)C(=O)Nc1nc2c(s1)CCN(Cc1ccccc1)C2	29.3	4.3	21.6	7.6
O=C(c1ccc2c(c1)[nH]c(=S)n1c3ccccc3nc21)N1CCN(c2ncccn2)CC1	17.9	-6.3	27.6	60.7*
CCN(CC)N=Nc1[nH]nc2nc(C)cc(C)c12	-3.6	4.0	68.9*	19.4
O=C(O)CN1C(=O)/C(=C\c2cc(Br)ccc2OCc2ccccc2Cl)SC1=S	15.8	6.3	.	-10.6
O=C(C1CCC(=O)N(C2CCCC2)C1)N1CCN(Cc2cccc(F)c2)CC1 (centres undefined)	4.7	-7.9	75.1*	-1.8
Cc1[nH]c2ccccc2c1Cc1n[nH]c(=S)n1C	-1.3	-0.7	-16.5	20.4
CCN(CC(=O)Nc1cccc(C#N)c1)CC(=O)Nc1cccc(OC)c1	-4.7	1.1	62.9*	-8.6
CN(C)c1ccc(/C=C(/C#N)C(=O)Nc2nc3c(s2)CCN(Cc2ccccc2)C3)cc1	57.1*	.	.	.
COCCn1c(SCC(=O)c2ccc(Cl)cc2)nnc1C(C)C	9.1	-6.8	75.1*	3.0
Cc1nc(NC(=O)c2ccccc2)sc1-c1csc(Nc2ccc(Cl)cc2Cl)n1	.	-10.9	15.8	1.9
SMILES	NadD block	pCIP destab	PHOSPHO1 block	SUMO HTRF inh
COC(=O)C1=C(C)NC(=S)NC1c1ccc(OCC(=O)N2CCCCC2)c(OC)c1 (centres undefined)	-1.9	-7.0	23.3	1.5
S=c1[nH]ncn1/N=C/c1ccc(N2CCOCC2)cc1	4.6	0.1	87.9*	11.2
O=C(C[n+]1ccccc1)NNc1ccccc1	-1.2	.	.	.
O=C(COC(=O)C1CC(=O)N(Cc2ccco2)C1)c1ccc(OC(=O)c2ccco2)cc1 (centres undefined)	36.4*	-4.3	12.7	30.5
Cn1c(N)c(C(=O)Nc2ccc3ccccc3c2)sc1=S	15.3	-5.0	96.2*	21.5
O=c1cc(O)n(-c2ccc(Cl)cc2)c(=S)[nH]1	11.3	-0.9	81.6*	20.9
O=C(NCc1ccco1)c1cc(C(=O)C2CC2)c[nH]1	1.9	-3.6	16.2	11.2

Screens as filed in PubChem BioAssay.
